Results filed as inconclusive are left out. A call without a number means that no potency is given here. The source made the active and inactive calls. The call rests on the fitted dose curve; in most records, active means well fitted activation curve with a large enough effect; inconclusive means small, poorly fitted or top-dose-only effect, or another doubt; inactive means no such curve, though single readings can be large or run the other way.
target: Rap guanine nucleotide exchange factor 3 (Homo sapiens) (UniProt O95398); assay: Counterscreen qHTS for agonist of cAMP-regulated guanine nucleotide exchange factor 3 (EPAC1) (AID 1645889); conditions: EPAC1 Rap1B-BODIPY-GDP exchange, fluorescence; series mostly up to 154 µM; further: nearly all actives have a fitted effect of over 40% in size
In short: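 Rap1B-BODIPY-GDP 250 nM + GDP 50 uM; cpds 7-pt, final 9.74 nM–152 uM (activator mode) or from 7.32 nM upwards (inhibitor mode); RT; FI 480/540 nm at 5 and 30 min, then ± cAMP, reread.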

**Q.** Which Potency does the source give for `COC1=C/C(=C/c2c(N)n3nc(-c4ccc(C)cc4)sc3nc2=O)C=CC1=O` here?
**A.** Its Potency is “inactive”.

**Q.** `Cc1ccc2oc(=O)c3cnn(CC(=O)NC4CCC(C)CC4)c3c2c1` (stereo not given) was tested. Which Potency did it give?
**A.** The Potency was “inactive”.

**Q.** `CC(=O)NC(c1ccc(Cl)cc1Cl)c1ccc2cccnc2c1O` (stereo not given) was tested. Which Potency did it give?
**A.** Its Potency is “inactive”.

**Q.** For `CCOC(=O)c1c(C)[nH]c(C(=O)C(C)OC(=O)c2ccc(NC(=O)CC#N)cc2)c1C` (stereo not given), which Potency is on record?
**A.** Its Potency is “inactive”.

**Q.** With `CC(C)OP(=O)(OC(C)C)C1(NS(=O)(=O)c2ccc(Cl)cc2)C=C(Cl)C(=O)C(Cl)=C1` as the compound, how does the activation read?
**A.** Its activation is 22.3% [at 30.8 µM] (inactive).

**Q.** For `Cc1cc(Br)c2c(c1)[C@](O)(c1cn(C)c3ccccc13)C(=O)N2C`, which activation is on record?
**A.** The activation was 24.7% [at 30.8 µM] (inactive).

**Q.** `Cc1ccc(C2CC(c3cccs3)=NN2C(=O)c2ccco2)o1` (stereo not given) was tested. Which activation did it give?
**A.** The activation was 16.2% [at 30.8 µM] (inactive).

**Q.** With `C[C@@H]1CCCCCCCCC(=O)OCCN1C(=O)OC(C)(C)C` as the compound, how does the Potency read?
**A.** Its Potency is “inactive”.

**Q.** How did the Potency turn out when `Cc1ccccc1-c1ccc(CN2C(C(C)C)C(=O)N(Cc3cn(CCC4OCCO4)nn3)CCS2(=O)=O)cc1` (stereo not given) was run?
**A.** The Potency was “inactive”.

**Q.** Which Potency does the source give for `CCOC(=O)[C@H]1[C@H]2COc3ccc(C)cc3[C@@H]2N2C(=O)c3cc(F)c(F)cc3NC(=O)[C@@]12C` here?
**A.** Its Potency is “inactive”.

**Q.** `O=C(O)CSc1nnc(COc2cccc3ccccc23)n1Cc1ccccc1` was tested. Which Potency did it give?
**A.** Its Potency is “inactive”.

**Q.** Which Potency does the source give for `O=c1oc2ccccc2n1Cc1ccccc1Cl` here?
**A.** The Potency was “inactive”.

**Q.** For `CCOC(=O)c1c(CC(C)C)csc1NC(=O)COC(=O)c1ccc(O)cc1`, which Potency is on record?
**A.** Its Potency is “inactive”.

**Q.** How did the Potency turn out when `Fc1ccc2c(-c3cccc(C(F)(F)F)c3)c(-c3ccccc3)ncc2c1` was run?
**A.** Its Potency is “inactive”.

**Q.** How did the Potency turn out when `O=C(O)c1cc(N/N=C/C=C/c2ccccc2)ccc1Cl` was run?
**A.** Its Potency is “inactive”.

**Q.** For `NS(=O)(=O)c1ccc(N/N=C/c2ccc(C(=O)O)cc2)c([N+](=O)[O-])c1`, which Potency is on record?
**A.** The Potency was “inactive”.

**Q.** Which Potency does the source give for `O=C(Nc1ccccc1C(=O)Nc1nnc(C(F)(F)F)s1)c1ccccc1Cl` here?
**A.** The Potency was “inactive”.

**Q.** With `COc1cccc(N2CCN(CC(=O)NC(=O)NCc3ccco3)CC2)c1` as the compound, how does the Potency read?
**A.** The Potency was “inactive”.

**Q.** With `CC(=O)C1=C(O)C2(C)c3c(O)c(C)c(O)c(C(C)=O)c3OC2CC1=O` (stereo not given) as the compound, how does the activation read?
**A.** Its activation is -4.12% [at 30.8 µM] (inactive).

**Q.** Which Potency does the source give for `Fc1ccc2cnc(-c3ccccc3)c(-c3ccc(C(F)(F)F)cc3)c2c1` here?
**A.** Its Potency is “inactive”.

**Q.** `CCCCC[C@H](C)N1C[C@H](COCc2ccccc2)Oc2cc(N3CCC[C@H]3C(N)=O)ccc2S1(=O)=O` was tested. Which Potency did it give?
**A.** Its Potency is “inactive”.

**Q.** `COc1cc2c(c(OC)c1OC)C(c1ccccc1C)CC(=O)O2` (stereo not given) was tested. Which Potency did it give?
**A.** The Potency was “inactive”.

**Q.** For `O=C(COC(=O)c1c2c(nc3ccccc13)/C(=C\c1ccco1)CC2)NC1CCCC1`, which Potency is on record?
**A.** The Potency was “inactive”.

**Q.** Which Potency does the source give for `O=C(O)c1cc(NN=C2c3ccccc3-c3ccccc32)ccc1Cl` here?
**A.** Its Potency is “inactive”.

**Q.** With `O=C(Nc1nc2ccccc2c(=O)s1)c1ccc(F)cc1Cl` as the compound, how does the Potency read?
**A.** The Potency was “inactive”.

**Q.** Which Potency does the source give for `CC(C)CNC(=O)C1(C)CCCCCN1Cc1ccccc1-c1ccccc1` (stereo not given) here?
**A.** The Potency was “inactive”.

**Q.** `O=C(O)c1[nH]c2ccccc2c1C(c1cccc(O)c1)c1c(C(=O)O)[nH]c2ccccc12` was tested. Which Potency did it give?
**A.** Its Potency is “inactive”.

**Q.** For `Cn1c2ccccc2c2cc(/C=N/NC(=O)c3cc(O)cc(O)c3)ccc21`, which Potency is on record?
**A.** Its Potency is “inactive”.

**Q.** `Cc1ccc(C2CC(c3cccs3)=NN2C(=O)CSc2nc(=O)n3cc(C)ccc3n2)cc1` (stereo not given) was tested. Which Potency did it give?
**A.** Its Potency is “inactive”.

**Q.** With `Cc1ccc2nc(-c3cccc(Br)c3)c(Cc3ccccn3)n2c1` as the compound, how does the Potency read?
**A.** Its Potency is “inactive”.

**Q.** For `Oc1ccc(-c2cn3c(n2)SCC3)cc1O`, which Potency is on record?
**A.** The Potency was “inactive”.

**Q.** How did the Potency turn out when `Cc1c(C(=O)N2CCCC2)oc2ccc(Br)cc12` was run?
**A.** The Potency was “inactive”.

**Q.** `CCc1cc(=O)oc2cc(C)cc(OCC(=O)N[C@@H](CSCc3ccccc3)C(=O)O)c12` was tested. Which Potency did it give?
**A.** Its Potency is “inactive”.

**Q.** `COc1ccccc1/C=C/C=c1\sc2nc(=O)c(Cc3ccccc3)nn2c1=O` was tested. Which Potency did it give?
**A.** The Potency was “inactive”.

**Q.** How did the Potency turn out when `CCOC(=O)C1=C(C)NC(C)=C(C(=O)OCC)C1C(=O)OCC(=O)NCc1ccc(F)cc1` was run?
**A.** The Potency was “inactive”.

**Q.** Which Potency does the source give for `Cc1noc(C)c1COc1ccccc1C(=O)N(C)Cc1ccc(C(C)(C)C)cc1` here?
**A.** Its Potency is “inactive”.

**Q.** For `COc1cc(/C=C2\SC(=S)N(NC(=O)c3ccc(O)c(OC)c3)C2=O)ccc1O`, which Potency is on record?
**A.** Its Potency is “inactive”.

**Q.** Which Potency does the source give for `CCOc1cnc(-c2c(-c3ccccc3Cl)noc2C)o1` here?
**A.** Its Potency is “inactive”.

**Q.** How did the activation turn out when `COC(=O)C1=CN(Cc2cccs2)C=C(C(=O)OC)C1c1cccc(Cl)c1` was run?
**A.** Its activation is 24.6% [at 30.8 µM] (inactive).

**Q.** How did the Potency turn out when `O=C(Cc1ccc(Br)c2ccccc12)N/N=C/c1ccccn1` was run?
**A.** The Potency was “inactive”.

— PubChem BioAssay (NCATS)
